G9a inh: qHTS Assay for Inhibitors of Histone Lysine Methyltransferase G9a; actives 8.8% (n = 350,000); Histone-lysine N-methyltransferase EHMT2 (Homo sapiens), Q96KQ7; Potency, µM (doses to about 102 µM), inactives show at the highest dose activity, negative = inhibition, usual class: inhibitors; G9a H3K9 monomethylation, AlphaScreen, 2 h; note: potency is the fitted concentration of half-maximal effect; % is set by controls: 0 for no effect and ±100 for the full control effect; nearly all actives have a fitted effect of over 75% in size
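Using a bead-based AlphaScreen, monomethylated H3K9 product from 2 h room-temperature reactions (G9a 20 nM, peptide 500 nM, SAM 20 uM) was detected with 0.5 ug/mL rabbit anti-H3K9me1 antibody.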
JMJD2A Tudor inh: qHTS Assay for Inhibitors of JMJD2A-Tudor Domain; actives 4.4% (n = 390,000); Lysine-specific demethylase 4A (Homo sapiens), O75164; Potency, µM (titrated, usually from 114 µM), for inactives: at the top dose activity change, negative = inhibition, usual class: inhibitors; AID 504339, 2011; AlphaScreen JMJD2A-Tudor / H3K4me3 peptide binding; note: potency is the fitted concentration of half-maximal effect; % is set by controls: 0 for no effect and ±100 for the full control effect; nearly all actives have a fitted effect of over 50% in size
Six1-Eya2 inh: qHTS Assay for Inhibitors of the Six1/Eya2 Interaction; Homeobox protein SIX1 (Homo sapiens) + Protein phosphatase EYA2 (Homo sapiens), …; AlphaScreen GST-Six1/His-Eya2 binding, biochemical; stronger effect = lower value; activity change, % (concentration not given with the values); actives 0.56% (n = 360,000); in the data active = activity change below about -65%; inconclusive = mostly about -30% to -63%; note: % is set by controls: 0 for no effect and ±100 for the full control effect
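Compounds are tested against tagged Six1 and Eya2 proteins bridged by glutathione donor and nickel acceptor beads; after a one-hour incubation at 37 °C without light, AlphaScreen emission is recorded.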
BAZ2B block: qHTS Assay for Inhibitors of BAZ2B; AlphaScreen BAZ2B-H3K14Ac peptide displacement; actives 4.4% (n = 360,000); Bromodomain adjacent to zinc finger domain protein 2B (Homo sapiens), Q9UIF8; Potency, µM (series often up to 114 µM), for inactives: at the highest dose activity change, negative = inhibition, usual class: inhibitors; note: potency is the fitted concentration of half-maximal effect; % is set by controls: 0 for no effect and ±100 for the full control effect; nearly all actives have a fitted effect of over 60% in size
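Multi-concentration screen (max 110 uM) measuring displacement of acetylated histone H3 peptide from BAZ2B by AlphaScreen, using 50 nM protein, 50 nM peptide and 10 ug/mL streptavidin donor plus Ni-chelate acceptor beads.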
CtBP-E1A inh: qHTS Assay for Inhibitors of the CtBP/E1A Interaction. AID 651724, 2012. CtBP / adenovirus E1A interaction (AlphaScreen). AlphaScreen GST-E1A/His-CtBP binding, 1536-well; stronger effect = lower value. activity change, % (concentration not given with the values). actives 0.49% (n = 340,000); in the data active = activity change below about -65%; inconclusive = mostly about -30% to -63%; note: % is set by controls: 0 for no effect and ±100 for the full control effect
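In 5 uL wells, 23 nL compound meets equimolar GST-E1A and His-CtBP (5X stock 125 nM each) for 2 h, 37 °C. Beads (5X, 50 ug/mL) then 1 h, 37 °C, dark.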
HP1b chromo inh: HTS for Inhibitors of HP1-beta Chromodomain Interactions with Methylated Histone Tails. Chromobox protein homolog 1 (Homo sapiens), P83916. actives 0.56% (n = 390,000). Potency, µM (top dose mostly 114 µM), without a hit: top-dose activity change, negative = inhibition, usual class: inhibitors. AlphaScreen HP1-beta / biotin-H3K9me3 peptide binding. AID 540317, 2011; note: potency is the fitted concentration of half-maximal effect; nearly all actives have a fitted effect of over 70% in size
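AlphaScreen: HP1-beta (50 nM) preformed 30 min with biotin-H3(1-18)K9me3 peptide (50 nM) in PBS pH 7.4, 0.01% Tween-20. Compound added for 30 min at RT, then streptavidin donor/nickel chelate acceptor beads (10 ug/mL) for 30 min.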
* marks the source's active call; other numbers are inactive results; [ ] = dose if it differs, or a comment. Shown are actives, neighbours in structure and some others; about 10% of the full set was active somewhere. Unless noted, calls come from the whole dose curve; as a rule, active = well fitted inhibition curve with a large enough effect; inconclusive = small, poorly fitted or top-dose-only effect; inactive = no such curve, though single readings can be large or run the other way.

What do the screens show for `Nc1c(-c2ccccc2)cc[nH]c1=O`?
JMJD2A Tudor inh: 8.91µM*

Results for COc1ccc2c(c1)C=C(CN1CCN(Cc3ccccc3C)C(CCO)C1)CO2 (stereo not given) ?
G9a inh: inconclusive; JMJD2A Tudor inh: 50.1µM*; Six1-Eya2 inh: -15.2; BAZ2B block: inconclusive; CtBP-E1A inh: -20.4; HP1b chromo inh: -29.9%

How did Cn1cc(CN2CC3C[C@@H]4CC2C[C@H](C3)C4)c(-c2ccc3c(c2)OCCO3)n1 do in these assays?
G9a inh: 50.1µM*; JMJD2A Tudor inh: -11.5%; Six1-Eya2 inh: 10.2; BAZ2B block: inconclusive; CtBP-E1A inh: -19.8; HP1b chromo inh: 25.3%

How did CN(C)C(=S)N=c1ssc(=S)n1Cc1cccnc1 do in these assays?
JMJD2A Tudor inh: inconclusive; Six1-Eya2 inh: -0.4; CtBP-E1A inh: 0.2; HP1b chromo inh: inconclusive

Results for O=C(CCCc1ccccc1)N1CCN(C2CCCCC2)CC1 ?
G9a inh: -5.4%; JMJD2A Tudor inh: -8.3%; Six1-Eya2 inh: -8.2; BAZ2B block: -35.9%; HP1b chromo inh: 4.1%

What do the screens show for `COc1ccc(NC(=O)Nc2nnc([C@@H]3C[C@H](O)[C@@H](CO)O3)s2)cc1`?
Six1-Eya2 inh: -0.8; CtBP-E1A inh: 2.9

What do the screens show for `COc1ccc(-n2c(=O)c3sc4ccccc4c3n(Cc3ccccc3C)c2=O)cc1OC`?
G9a inh: -2.0%[59 µM]; JMJD2A Tudor inh: -3.3%; BAZ2B block: 0.4%; HP1b chromo inh: 34.2%

Results for CNc1ccccc1C(C)(C)c1cc(-c2ccco2)n[nH]1 ?
G9a inh: 35.5µM*; JMJD2A Tudor inh: inconclusive; Six1-Eya2 inh: -20.5; BAZ2B block: -76.9%; CtBP-E1A inh: 2.8; HP1b chromo inh: inconclusive

How did COC(=O)[C@@]12C[C@@H](CC(=O)N3CCN(C(=O)c4ccco4)CC3)C(=O)N(Cc3cccc4ccccc34)C1=CCC(C)(C)C2 do in these assays?
Six1-Eya2 inh: -9.0; CtBP-E1A inh: -1.3

How did Oc1ccc(Nc2nc3ccccc3n3cnnc23)cc1 do in these assays?
G9a inh: 13.4%[59 µM]; JMJD2A Tudor inh: -12.4%; BAZ2B block: 3.5%; HP1b chromo inh: 45.0%

Results for CC(C)(C)C1CCC2(CC1)NC(=S)N(c1ccccc1)N2 (stereo not given) ?
G9a inh: 7.94µM*; JMJD2A Tudor inh: -8.8%; Six1-Eya2 inh: -3.6; BAZ2B block: -32.7%; CtBP-E1A inh: 2.5; HP1b chromo inh: 46.2%

Screening results deposited in PubChem by National Center for Advancing Translational Sciences (NCATS).
